Source: PubChem BioAssay (National Center for Advancing Translational Sciences (NCATS))
CHX counter: counter-screen for Shiga toxin inhibitors: cycloheximide protein synthesis inhibition; cell reporter, cycloheximide protein synthesis inhibition counterscreen; 300,000 tested, 12% active; max response, %; in the data active = max response mostly above about 13%, no sharp cut-off; inactive = mostly below about 14%; also: read at 38.3 µM for the half of the compounds with a filed dose; 0% is about no effect
Pf growth 96h: P. falciparum growth inhibition at 96 hour, primary screen for plastid delayed-death inhibitors | Potency, µM (highest dose often 28.7 µM), for inactives: at the top dose activity change, negative = inhibition, usual class: inhibitors | P. falciparum luciferase reporter growth, 96 h | AID 504834 | 320,000 tested, 6.9% active; also: potency is read from the fitted curve at half-maximal effect; % is scaled to controls: 0 for no effect and ±100 for the full control effect
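Cell-based qHTS: luciferase-tagged P. falciparum in erythrocytes (2% hematocrit, 0.05% parasitemia final) incubated with compounds for 96 hours, 37 C, 5% CO2; luciferase detection reagent then added and luminescence measured.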
Pf growth 48h: inhibits P. falciparum growth in the first generation, 48 h; P. falciparum luciferase growth in erythrocytes, 48 h; Potency, µM (series often up to 28.7 µM), inactives show at the highest dose activity change, negative = inhibition, hits mostly inhibitors; 310,000 tested, 5.9% active; AID 504832; also: potency is read from the fitted curve at half-maximal effect; % is scaled to controls: 0 for no effect and ±100 for the full control effect
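Growth was read as firefly luciferase luminescence after a 48 h, 37 C, 5% CO2 exposure of compounds to reporter-bearing P. falciparum cultures (0.1% parasitemia, 2% hematocrit final) in Albumax-supplemented RPMI 1640.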
FBPA Giardia inh: inhibitors of Giardia lamblia fructose-1,6-bisphosphate aldolase | 290,000 tested, 0.71% active | purified Giardia FBPA | Potency, µM (doses to about 59.6 µM), for the others: top-dose activity, negative = inhibition, actives largely listed as inhibitors | A8B2U2 | AID 2451; also: potency is read from the fitted curve at half-maximal effect; % is scaled to controls: 0 for no effect and ±100 for the full control effect; nearly all actives have a fitted effect of over 55% in size
Target sequence (A8B2U2 whole entry, looked up): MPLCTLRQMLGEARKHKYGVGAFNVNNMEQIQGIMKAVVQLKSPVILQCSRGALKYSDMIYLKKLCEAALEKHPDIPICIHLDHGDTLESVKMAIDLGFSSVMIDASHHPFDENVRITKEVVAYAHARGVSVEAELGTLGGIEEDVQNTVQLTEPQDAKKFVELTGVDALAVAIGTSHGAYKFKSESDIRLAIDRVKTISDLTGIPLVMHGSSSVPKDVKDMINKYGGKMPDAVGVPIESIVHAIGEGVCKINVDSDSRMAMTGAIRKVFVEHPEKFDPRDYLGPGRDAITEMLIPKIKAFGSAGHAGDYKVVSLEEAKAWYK
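40 nM FBPA preincubated 10 min at RT with compound (up to 57.5 uM final), then substrate plus GAPDH/TPI/NAD/arsenate coupling and diaphorase/resazurin added. Fluorescence read after 20 min at RT, 525/598 nm.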
NS1 function inh: inhibitors of influenza NS1 protein function. Potency, µM (titrated, usually from 46.1 µM), for the others: top-dose activity, positive = more growth. 270,000 tested, 0.4% active. AID 2326; calls by dose curve; also: potency is read from the fitted curve at half-maximal effect; actives are rising curves; nearly all actives have a fitted effect of over 50% in size
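Read-out: OD600 growth recovery of NS1-expressing budding yeast. Cells grown overnight at 30C in -URA glucose medium, washed, resuspended and diluted 1:100 in 2% galactose assay medium, pH 6.0. Same strain lacking NS1 served as positive control.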
Shiga inhibitor: blocks Shiga toxin action in Vero cells; Vero cells, Shiga toxin protein synthesis inhibition reporter; inhibition, % at 38.7 µM; 290,000 tested, 9.2% active; in the data active = inhibition mostly above about 28%, no sharp cut-off; inactive = mostly below about 43%; also: 0% is about no effect
The depositor's hits bear a star; ! = a repeat was not active; [ ] = dose if it differs, or a comment. Most compounds without a hit are left out; they make up all but 21% or so of the library. Unless noted, calls follow the shape of the dose curve; as a rule, active = well fitted curve in the direction sought with a large enough effect; inconclusive = small, poorly fitted or top-dose-only effect, or another doubt; inactive = no such curve, though single readings can be large; an effect the other way counts as inactive or inconclusive.

COc1cccc(Nc2ncc3nc(CCc4ccccc4)c(=O)n(C[C@H]4CCCO4)c3n2)c1 was read as FBPA Giardia inh -15.8%.
CCc1ccc(C(=O)NCc2cnn(C)c2)s1 was read as CHX counter 23.8, Pf growth 96h 4.4%, Pf growth 48h 14.1%[5.75 µM], FBPA Giardia inh 7.7% and Shiga inhibitor 37.3*.
CCC(CO)Oc1cc(NC(=O)c2ccc(C)cc2)c2ncn(C(C)C)c2c1 (stereo unspecified) was read as Pf growth 96h -6.6% and Pf growth 48h inconclusive.
`C=CCc1ccc(OC(=O)c2ccccc2)c(OC)c1` gave CHX counter 24.2*, Pf growth 96h 34.2%, Pf growth 48h 33.2%, FBPA Giardia inh -10.9%, NS1 function inh -4.1% and Shiga inhibitor 21.8.
`CCOC(=O)c1c(O)[nH]c(=O)c(CC)c1C` gave NS1 function inh 0.0%.
Screening COc1ccc2nc(/C=N/NC(=O)CCCCCNC(=O)OC(C)(C)C)ccc2c1 returned CHX counter 40.7*, Pf growth 96h inconclusive, Pf growth 48h inconclusive, FBPA Giardia inh -13.9%, NS1 function inh -5.8% and Shiga inhibitor 138.2.
For O=C(Nc1ncc(Cc2ccc(C(F)(F)F)cc2)s1)c1ccc(-c2cccc([N+](=O)[O-])c2)o1 the results were CHX counter -2.0, Pf growth 96h 0.37µM*, Pf growth 48h inconclusive, FBPA Giardia inh 1.4%, NS1 function inh 20.0% and Shiga inhibitor -11.1.
For Cc1cccc(N2C(=O)C(Oc3ccc(Cl)cc3Cl)C2C(=O)O)c1C (stereo unspecified) the results were CHX counter -7.3, Pf growth 96h 10.4µM*, Pf growth 48h 8.9%, FBPA Giardia inh 16.6%, NS1 function inh 3.0% and Shiga inhibitor 18.6.
Screening CCOC(=O)N/N=C/c1ccccc1OCc1ccc(Cl)cc1 returned CHX counter 34.3*, Pf growth 96h 2.08µM*, Pf growth 48h 2.94µM*, FBPA Giardia inh -1.0%, NS1 function inh -17.9% and Shiga inhibitor 50.3*.
Nc1c(C(=O)CSc2nnc(COc3ccc(Cl)cc3)o2)c(=O)[nH]c(=O)n1C1CC1 was read as Pf growth 96h 10.4µM* and Pf growth 48h inconclusive.
Screening Cc1ccc(N(CC(=O)NC2CCCC2)C(=O)CNC(=O)c2cccs2)cc1F returned CHX counter -4.5, Pf growth 96h -12.5%, Pf growth 48h 0.5%, FBPA Giardia inh -17.0%, NS1 function inh 7.4% and Shiga inhibitor -7.0.
Screening COc1ccc(N2Cc3ccc(C(=O)N/N=C\c4ccc(O)cc4O)cc3C2)cc1 returned CHX counter 12.9, Pf growth 96h inconclusive, Pf growth 48h 11.4%, FBPA Giardia inh 13.0%, NS1 function inh 13.3% and Shiga inhibitor 18.9.
Screening COC(=O)C1=C(c2ccc(F)cc2OCc2ccccc2)C[C@@H]2CC[C@H]1N2C(=O)NCc1ccc(N(C)C)cc1 returned Pf growth 96h inconclusive and Pf growth 48h 11.7µM*.
For Clc1ccc(C(c2nnnn2C2CCCCC2)N(Cc2cccnc2)Cc2ccco2)cc1 (stereo unspecified) the results were CHX counter 0.1, Pf growth 96h inconclusive, Pf growth 48h inconclusive, FBPA Giardia inh -10.3%, NS1 function inh -51.7% and Shiga inhibitor 11.3.
Screening Cc1ccc(/C(O)=C2/C(=O)C(=O)N(CCN3CCOCC3)C2c2ccccn2)cc1 (stereo unspecified) returned CHX counter 33.8*, Pf growth 96h 72.7%, Pf growth 48h 31.0%, FBPA Giardia inh inconclusive, NS1 function inh inconclusive and Shiga inhibitor 105.3*.
For CCOc1ccc(CN2CCN(CC3=Cc4cccc(OC)c4OC3)CC2CCO)cc1 (stereo unspecified) the results were CHX counter -3.1, Pf growth 96h inconclusive, Pf growth 48h 10.4µM*, FBPA Giardia inh 2.1%, NS1 function inh -1.2% and Shiga inhibitor -25.7.
O=C(Nc1nc2ccc(Br)cc2s1)c1ccco1 was read as CHX counter 29.9*, Pf growth 96h inconclusive, Pf growth 48h 194.4%, FBPA Giardia inh -0.7% and NS1 function inh -26.5%.
OC(C#CCN1CCCCCC1)(c1ccccc1)c1cccnc1 (stereo unspecified) was read as CHX counter -1.3, Pf growth 96h 11.7µM*, Pf growth 48h inconclusive, FBPA Giardia inh inconclusive, NS1 function inh 0.1% and Shiga inhibitor -3.3.
COc1ccc(-n2ncc3c(N4CCN(c5cc(C)ccc5C)CC4)ncnc32)cc1 was read as CHX counter -3.1, Pf growth 96h inconclusive, FBPA Giardia inh 0.8%, NS1 function inh 3.4% and Shiga inhibitor -9.8.
Screening O=C1OCCN1/N=C/c1ccc([N+](=O)[O-])o1 returned CHX counter -1.8, Pf growth 96h 3.79µM*, Pf growth 48h 13.5µM*!, FBPA Giardia inh -10.2%, NS1 function inh -8.9% and Shiga inhibitor 14.0.
Screening CC[N+](C)(CC)CCOC(=O)C(O)(c1ccccc1)c1ccccc1 returned Pf growth 96h 3.1% and Pf growth 48h -5.1%.
Screening COc1ccc(S(=O)(=O)N2CC(C)OC(C)C2)cc1C(=O)N1CCCCC1 (stereo unspecified) returned CHX counter -1.4, Pf growth 96h -17.8%, Pf growth 48h -11.8%, NS1 function inh -2.2% and Shiga inhibitor -6.5.
For C[C@H]1CCC/C=C/C2C[C@H](O)C[C@H]2[C@H](O)/C=C/C(=O)O1 (stereo partly specified) the results were FBPA Giardia inh 6.8%.
For NS(=O)(=O)c1ccc(N=Nc2cc3ccccc3c(C(=O)O)c2O)cc1 the results were NS1 function inh 7.6%.
`O=C(Nc1nc(-c2ccc(Cl)cc2Cl)cs1)C1CCCO1` (stereo unspecified) gave CHX counter 9.3, Pf growth 96h 55.6%, Pf growth 48h 14.9%, FBPA Giardia inh -6.1%, NS1 function inh -5.7% and Shiga inhibitor 7.5.
CCC(C)C(NC(=O)C1CCC(C)CC1)C(=O)NC(CCSC)C(=O)OC (stereo unspecified) was read as CHX counter -5.5, Pf growth 96h -26.5%, Pf growth 48h -6.2%, FBPA Giardia inh 2.8%, NS1 function inh 5.0% and Shiga inhibitor 29.2.
For CC(C)CC(=O)Nc1ccc(C(=O)COC(=O)CN2C(=O)NC3(CCCCC3C)C2=O)cc1 (stereo unspecified) the results were Pf growth 96h 12.7% and Pf growth 48h inconclusive.
For CNCc1ccccc1Sc1ccc(O)c(O)c1 the results were CHX counter -1.5, Pf growth 96h -26.9%, Pf growth 48h -21.9%, FBPA Giardia inh 2.51µM*, NS1 function inh 10.8% and Shiga inhibitor -2.4.
Screening O=C(CN1C(=O)COc2ccc(Cl)cc21)NCC1CCCO1 (stereo unspecified) returned CHX counter -2.7, Pf growth 96h -1.7%, Pf growth 48h 3.1%, FBPA Giardia inh 0.1%, NS1 function inh 6.0% and Shiga inhibitor 10.4.
For Cc1ccc(S(=O)(=O)OC2CCN(C)CC2)cc1 the results were NS1 function inh -8.2%.
